Test in all cases: qHTS profiling for inhibitors of Plasmodium falciparum proliferation (AID 504749); also: nearly all actives have a fitted effect of over 60% in size
What all share (details): P. falciparum in erythrocytes, SYBR Green DNA, 72 h; series mostly up to 28.7 µM
(In general: Quantitative high-throughput screening tests each substance at several concentrations.)

One assay has as its system 7G8. Summed up: (§1)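 Fluorescence of SYBR Green-bound parasite DNA, read at 485/535 nm, served as the growth measure. Infected erythrocytes were cultured with compound 72 h; artemisinin (0.29 uM) and DMSO wells defined the normalization range.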
Another assay has as its system C2A. The essentials: as §1
Another assay deals with CP192. Summed up: as §1
In another assay the test system is CP194. Summed up:
as §1

In another assay the test system is CP203. The essentials:
as §1

Another assay has as its system CP211. Summed up:
as §1

Another assay has as its system CP217. Summed up: as §1
A further assay has as its system CP237. Summed up:
as §1

The test system of another assay is CP266. The essentials:
as §1

The test system of a further assay is CP268. Summed up:
as §1

Another assay deals with CP269. The essentials: as §1
The subject of another assay is CP291. The essentials: as §1
For a further assay, the system named is CP329. The essentials:
as §1

The next assay deals with DIV30. The essentials: as §1
The subject of a further assay is HB3. The essentials:
as §1

In the next assay the test system is P94_40. The essentials:
as §1

Another assay has as its system PC15. Summed up:
as §1

A further assay has as its system PC26. The essentials:
as §1

The test system of another assay is PC49. The essentials:
as §1

A further assay has as its system SC27B. Summed up:
as §1

Inconclusive results are not listed. Activity calls are given as the source filed them. Calls follow the shape of the dose curve; as a rule, active = well fitted inhibition curve with a large enough effect; inconclusive = small, poorly fitted or top-dose-only effect; inactive = flat fitted curve, though single readings scatter. Numbered stars: 1 amine (or outer) side, 2 acyl side, 3 side chain; on linkers, the order of the positions; unused ones are H or OH. Bridge positions count the residues as written; N and C are the ends. Square brackets hold non-standard residues; d marks the D form. Peptide text beside a SMILES is read from it. * marks the point of attachment. ξ: configuration not given here. ΔAla(Z-3-ureido) = NC(=O)N/C=C(\N)C(=O)O; ξDab(CH2SO3H) = NC(CCNCS(=O)(=O)O)C(=O)O; X1 = NC1=NCCC(C(N[*:1])C(=O)[*:2])N1; Heptanoyl(6-Me) = CC(C)CCCCC(=O)*; ξβ3hOrn = NCCCC(N)CC(=O)*; Orn = NCCC[CH](N)C(=O)O; Dab = NCC[CH](N)C(=O)O; Dap = NC[CH](N)C(=O)O
Potency is read from the fitted curve at half-maximal effect.

Take `CC(=O)OCC(=O)[C@@]1(O)CCC2C3CCC4=CC(=O)CC[C@]4(C)C3=CC[C@@]21C` (some centres undefined): the Potency entry with 7G8, in the assay on C2A, in the assay with CP192, in the assay with CP194, in the assay on CP203 and with CP211 was “inactive” each time. Also, the Potency result in the assay with CP217, with CP237, with CP266, with CP268, with CP269 and in the assay with CP291 was “inactive” each time. For the same compound, the Potency result with CP329, in the assay with DIV30, in the assay on HB3, in the assay with P94_40, in the assay with PC15 and in the assay on PC26 was “inactive” each time. In addition, the Potency entry in the assay with PC49 and with SC27B was “inactive” each time.
Regarding `CC(C)C(NC(=O)C(CC(=O)O)NC(=O)C(CCCCN)NC(=O)C(N)CCCN=C(N)N)C(=O)NC(Cc1ccc(O)cc1)C(=O)O` (centres undefined) (H-RKDVY-OH; configuration not given here), the Potency result in the assay on 7G8, in the assay on C2A, with CP192, in the assay with CP194, in the assay on CP203 and with CP211 was “inactive” throughout. The Potency entry in the assay on CP217, in the assay with CP237, with CP266, in the assay on CP268, in the assay with CP269 and with CP291 was “inactive” throughout. Further, the Potency result in the assay with CP329, in the assay on DIV30, with HB3, in the assay on P94_40, with PC15 and in the assay on PC26 was “inactive” each time. The Potency result in the assay with PC49 and in the assay on SC27B was “inactive” throughout.
For `C=CC1=C(C(=O)O)N2C(=O)[C@@H](NC(=O)C(N=O)c3csc(N)n3)[C@H]2SC1` (some centres undefined), the Potency result with 7G8, with C2A, in the assay with CP192, with CP194, with CP203 and in the assay with CP211 was “inactive” each time. Besides, the Potency entry in the assay with CP217, in the assay on CP237, with CP266, with CP268, in the assay with CP269 and with CP291 was “inactive” each time. For the same compound, the Potency result in the assay with CP329, in the assay on DIV30, with HB3, in the assay on P94_40, with PC15 and in the assay with PC26 was “inactive” each time. For the same compound, the Potency entry with PC49 and with SC27B was “inactive” throughout.
`CCC(C)C1NC(=O)C(CCNCS(=O)(=O)O)NC(=O)C(NC(=O)C(CCNCS(=O)(=O)O)NC(=O)C(NC(=O)C(CCNCS(=O)(=O)O)NC(=O)CCCCC(C)C)C(C)O)CCNC(=O)C(C(C)O)NC(=O)C(CCNCS(=O)(=O)O)NC(=O)C(CCNCS(=O)(=O)O)NC(=O)C(C(C)CC)NC1=O` (centres undefined) ({Heptanoyl(6-Me)}-[ξDab(CH2SO3H)]T[ξDab(CH2SO3H)][Dab][ξDab(CH2SO3H)]II[ξDab(CH2SO3H)][ξDab(CH2SO3H)]T; lactam 4-C; configuration not given here): the Potency result with 7G8, in the assay on C2A, in the assay with CP192, in the assay with CP194, with CP203 and in the assay on CP211 was “inactive” throughout. For the same compound, the Potency entry with CP217, with CP237, in the assay with CP266, in the assay with CP268, with CP269 and with CP291 was “inactive” each time. In addition, the Potency result in the assay with CP329, in the assay with DIV30, in the assay on HB3, in the assay on P94_40, with PC15 and with PC26 was “inactive” in each case. Besides, the Potency entry in the assay on PC49 and in the assay on SC27B was “inactive” in each case.
For the compound `O=C(OCC1OC(OC(=O)c2cc(O)c(O)c(OC(=O)c3cc(O)c(O)c(O)c3)c2)[C@@H](OC(=O)c2cc(O)c(O)c(OC(=O)c3cc(O)c(O)c(O)c3)c2)C(OC(=O)c2cc(O)c(O)c(OC(=O)c3cc(O)c(O)c(O)c3)c2)C1OC(=O)c1cc(O)c(O)c(OC(=O)c2cc(O)c(O)c(O)c2)c1)c1cc(O)c(O)c(OC(=O)c2cc(O)c(O)c(O)c2)c1` (some centres undefined), the Potency with 7G8 is 2000 nM (active); in the assay on C2A it was 2820 nM (active); with CP192 it was 7570 nM (active); in the assay on CP194 it was 3790 nM (active); in the assay with CP203, 4260 nM (active); in the assay on CP211, 4780 nM (active). Besides, the Potency in the assay with CP217 was 3550 nM (active); in the assay on CP237, 2510 nM (active); in the assay on CP266, 3790 nM (active); in the assay with CP268 it was 3380 nM (active); in the assay with CP269, 1900 nM (active); in the assay with CP329 it was 4260 nM (active). Besides, the Potency was 5360 nM (active) in the assay on DIV30; 2000 nM (active) with HB3; 2820 nM (active) in the assay with P94_40; 7940 nM (active) in the assay on PC15; 7570 nM (active) in the assay with PC26; 11200 nM (active) in the assay on PC49. Besides, in the assay with SC27B, the Potency is 3160 nM (active).
Take `NCCCC(N)CC(=O)NCC1NC(=O)C(CO)NC(=O)C(N)CNC(=O)C(C2CCN=C(N)N2)NC(=O)/C(=C/NC(N)=O)NC1=O` (stereo not drawn) (H-[Dap]S[Dap](ξβ3hOrn)[ΔAla(Z-3-ureido)][X1]; lactam 1-C; configuration not given here): the Potency entry with 7G8, in the assay with C2A, with CP192, in the assay with CP194, in the assay on CP203 and in the assay with CP211 was “inactive” in each case. Moreover, the Potency result with CP217, in the assay with CP237, in the assay on CP266, with CP268, in the assay with CP269 and with CP291 was “inactive” each time. Further, the Potency entry with CP329, with DIV30, in the assay with HB3, with P94_40, in the assay with PC15 and in the assay on PC26 was “inactive” throughout. The Potency result in the assay on PC49 and in the assay with SC27B was “inactive” throughout.
Take `NC(=O)CCC1NC(=O)C(Cc2ccccc2)NC(=O)C(Cc2ccc(O)cc2)NC(=O)CCSSCC(C(=O)N2CCCC2C(=O)NC(CCCN=C(N)N)C(=O)NCC(N)=O)NC(=O)C(CC(N)=O)NC1=O` (centres undefined): the Potency result in the assay with 7G8, in the assay with C2A, in the assay with CP192, in the assay on CP194, in the assay on CP203 and with CP211 was “inactive” each time. Further, the Potency result in the assay with CP217, in the assay with CP237, in the assay with CP266, in the assay on CP268, in the assay with CP269 and in the assay on CP291 was “inactive” throughout. Also, the Potency entry in the assay with CP329, in the assay with DIV30, with HB3, in the assay with P94_40, in the assay with PC15 and in the assay with PC26 was “inactive” throughout. Besides, the Potency result in the assay on PC49 and in the assay with SC27B was “inactive” each time.
On to `CC(C)CC1NC(=O)C(CCCN)NC(=O)C(C(C)C)NC(=O)C2CCCN2C(=O)C(Cc2ccccc2)NC(=O)C(CC(C)C)NC(=O)C(CCCN)NC(=O)C(C(C)C)NC(=O)C2CCCN2C(=O)C(Cc2ccccc2)NC1=O` (centres undefined) (cyclo(FPV[Orn]LFPV[Orn]L); configuration not given here), for which the Potency is 0.3 nM (active) with 7G8; 2.5 nM (active) with C2A; 1.7 nM (active) in the assay on CP192; 1.3 nM (active) in the assay on CP194; 1.3 nM (active) with CP203; 1.3 nM (active) with CP211. Further, the Potency is 2.2 nM (active) in the assay on CP217; 0.9 nM (active) with CP237; 1.9 nM (active) in the assay on CP266; 13.5 nM (active) in the assay on CP268; 1.3 nM (active) with CP269; 0.4 nM (active) in the assay on CP291. In addition, the Potency with CP329 was 1.9 nM (active); in the assay with DIV30 it was 0.4 nM (active); with HB3 it was 3.5 nM (active); in the assay on P94_40, 0.4 nM (active); with PC15, 5.6 nM (active); in the assay with PC26, 1.1 nM (active). Besides, the Potency in the assay with PC49 was 7.1 nM (active); in the assay with SC27B, 6.3 nM (active).
Turning to `CC(C)CC(NC(=O)C(COC(C)(C)C)NC(=O)C(Cc1ccc(O)cc1)NC(=O)C(CO)NC(=O)C(Cc1c[nH]c2ccccc12)NC(=O)C(Cc1cnc[nH]1)NC(=O)C1CCC(=O)N1)C(=O)NC(CCCN=C(N)N)C(=O)N1CCCC1C(=O)NNC(N)=O` (centres undefined), the Potency result in the assay with 7G8, with C2A, in the assay with CP192, in the assay with CP194, with CP203 and in the assay on CP211 was “inactive” in each case. Further, the Potency entry in the assay with CP217, in the assay with CP237, in the assay with CP266, with CP268, in the assay on CP269 and in the assay on CP291 was “inactive” in each case. In addition, the Potency result in the assay on CP329, with DIV30, in the assay with HB3, with P94_40, with PC15 and in the assay on PC26 was “inactive” in each case. Besides, the Potency entry in the assay with PC49 and in the assay on SC27B was “inactive” throughout.
